Inconclusive results are not listed. Activity calls are given as the source filed them. Rule as the data show it, unless noted: active = inhibition above about 30%; inactive = the rest.
What was measured:
[1] = Her2 expression decrease, cell viability multiplex – SKBR3 breast tumor cells, AlphaScreen, ATP viability, primary screen (AID 461;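 active = Her2 level under about 52% in both replicate screens, with viability over 70% of control, limit read from the data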;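 as to Her2 level: lower value means less Her2 protein in the cells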;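 as to viability: percent of carrier control wells set as 100% viability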); conditions: SKBR3 Her2 protein level, 18-24 h, measured here: SKBR3 viability, ATP luminescence, at 10 µM
[2] = biological target: Receptor tyrosine-protein kinase erbB-2 (Homo sapiens) (UniProt P04626); assay: as above; conditions: 18-24 h, at 10 µM, stronger effect = lower value
Receptor tyrosine-protein kinase erbB-2 (Homo sapiens), sequence (P04626 whole entry, looked up): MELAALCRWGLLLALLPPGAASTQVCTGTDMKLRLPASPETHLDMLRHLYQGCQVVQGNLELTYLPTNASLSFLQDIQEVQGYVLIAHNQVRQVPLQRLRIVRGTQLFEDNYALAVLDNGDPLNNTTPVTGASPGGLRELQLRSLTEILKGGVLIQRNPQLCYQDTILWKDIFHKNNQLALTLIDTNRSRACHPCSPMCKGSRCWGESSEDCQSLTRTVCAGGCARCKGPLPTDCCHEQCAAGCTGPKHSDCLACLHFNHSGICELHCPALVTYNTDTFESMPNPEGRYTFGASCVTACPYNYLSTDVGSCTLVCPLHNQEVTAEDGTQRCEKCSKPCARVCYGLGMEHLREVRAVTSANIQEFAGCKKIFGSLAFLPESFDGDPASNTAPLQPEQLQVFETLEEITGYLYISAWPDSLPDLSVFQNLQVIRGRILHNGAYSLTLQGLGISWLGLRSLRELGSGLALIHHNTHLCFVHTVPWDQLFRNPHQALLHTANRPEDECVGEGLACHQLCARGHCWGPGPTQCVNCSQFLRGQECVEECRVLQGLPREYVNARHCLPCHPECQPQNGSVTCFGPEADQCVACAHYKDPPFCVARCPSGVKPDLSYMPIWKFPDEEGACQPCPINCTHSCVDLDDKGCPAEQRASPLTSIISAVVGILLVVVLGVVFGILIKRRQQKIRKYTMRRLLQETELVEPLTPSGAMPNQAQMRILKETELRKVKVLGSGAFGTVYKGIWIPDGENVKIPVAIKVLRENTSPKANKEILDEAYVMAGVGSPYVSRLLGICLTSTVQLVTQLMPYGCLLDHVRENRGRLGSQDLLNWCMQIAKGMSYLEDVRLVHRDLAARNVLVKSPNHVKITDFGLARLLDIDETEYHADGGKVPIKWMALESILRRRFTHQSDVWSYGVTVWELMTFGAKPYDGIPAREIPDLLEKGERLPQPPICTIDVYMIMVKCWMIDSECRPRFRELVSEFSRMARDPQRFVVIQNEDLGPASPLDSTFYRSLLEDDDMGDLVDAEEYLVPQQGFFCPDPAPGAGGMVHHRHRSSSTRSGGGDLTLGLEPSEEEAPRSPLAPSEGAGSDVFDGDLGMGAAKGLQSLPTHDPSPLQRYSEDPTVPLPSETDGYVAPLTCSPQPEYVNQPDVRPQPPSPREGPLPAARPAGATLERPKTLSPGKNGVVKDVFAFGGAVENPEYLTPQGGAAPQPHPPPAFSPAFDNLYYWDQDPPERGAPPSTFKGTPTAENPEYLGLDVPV

[3] = reduced viability of SK-BR-3 breast cancer cells – cell-based, 24 h, human, pilot screen (AID 572;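 active = viability at or below 10% of carrier control in both of two separate runs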;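 also: compound exposure lasted between 18 and 24 h rather than exactly 24 h; 100% = carrier-treated control wells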); conditions: SK-BR-3 viability, CellTiter-Glo luminescence, at 10 µM, stronger effect = lower value
[4] = HUVEC growth inhibition – cell-based, human, primary screen (AID 575;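 active = viability at or below 30% in both replicate assays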;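 also: 100% = median of untreated cell wells with 0.1% DMSO on each plate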); conditions: HUVEC proliferation, CellTiter-Glo luminescence, 72 h; at 10 µM; stronger effect = lower value
[5] = H69AR cell proliferation blockers – human, duplicate replicates, primary screen (AID 580;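 active = viability at or under a set limit in both replicates, limit being median viability minus 3 SD, cut at about 48% in these data, passing the limit was not always enough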;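 also: 100% = mean luminescence of untreated wells and 0% = no signal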); conditions: H69AR lung tumor cells viability, ATP luminescence, 72 h; at 10 µM; stronger effect = lower value
[6] = MRP1 drug-resistance reversers in H69AR cells – cell-based, doxorubicin co-treatment, pilot screen (AID 601;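 active = viability loss from added drug above about 55%, and viability with drug at most 40%, in both replicates, limit read from the data, passing the limit was not always enough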); conditions: CellTiter-Glo, 72 h, at 10 µM; for differential viability (reversal): stronger effect = higher value
[7] = yeast transport mutant growth inhibition pilot in 384-well plates, post-Golgi transport modulator project (AID 636; in the data active = inhibition above about 31%); conditions: absorbance 615 nm, about 18 h, stronger effect = higher value
[8] = growth suppression of yeast trafficking mutant, preliminary HTS, modulators of trafficking downstream of Golgi apparatus project, 1536-format plate, OD 615 nm (AID 637); conditions: yeast transport mutant growth, absorbance 615 nm, 18 h; stronger effect = higher value
[9] = S. cerevisiae growth inhibition in permissive medium (OD615), pilot counter-assay for S. cerevisiae lifespan shortening project, permissive growth control (AID 705;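 active = growth inhibition above 25% in both replicates, a cutoff set 3 SD above the mean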); conditions: OD615, 24 h, at 10 µM, stronger effect = higher value
[10] = S. cerevisiae growth inhibition in restrictive medium, OD615, pilot screen, restrictive growth control, yeast lifespan reduction project (AID 706;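 active = growth inhibition above a set limit, 3 SD over mean compound inhibition, in both replicates, cut at about 43% in these data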;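 also: modified DeaD lifespan yeast strain shifted to restrictive glucose medium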); conditions: OD615, 48 h, at 10 µM, stronger effect = higher value
[11] = doxorubicin toxicity protection in MRP-1 cells – H69AR cells, CellTiter-Glo, duplicate, MRP-1 activator project, pilot screen (AID 807;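 active = viability increase at or above a cutoff of the median across tested compounds plus 3 SD, cut at about 8.5% in these data, passing the limit was not always enough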;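 also: compound pretreatment 18-22 h then 72 h combined with doxorubicin; 0% = doxorubicin alone and 100% = vehicle without doxorubicin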); conditions: H69AR viability with doxorubicin, CellTiter-Glo luminescence; at 10 µM; stronger effect = higher value
[12] = viability of HCT116 without oncogenic beta-catenin – human colon tumor cells, pilot screen (AID 823;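 active = cell viability at or below a set limit in both duplicate runs, the limit being the all-compound median minus 4 SD, cut at about 23% in these data, passing the limit was not always enough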;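 also: 0% = wells killed by 20 µM Hyamine and 100% = untreated DMSO cell wells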); conditions: HCT116 beta-catenin knockout viability, CellTiter-Glo, 60 h; at 10 µM; stronger effect = lower value
[13] = viability of PTEN-null HCT116 cells – cell-based, HCT116 clonal line, CellTiter-Glo, pilot screen (AID 824;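 active = viability at or below 27.92% in each of two runs, the all-compound median minus 4 SD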;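 also: 0% = 20 µM Hyamine control and 100% = vehicle cell control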); conditions: HCT116 PTEN-deleted viability, 60 h, at 10 µM, stronger effect = lower value
[14] = RAM pathway blockade in budding yeast – dse1pr::URA3 reporter, 5-FOA selection, pilot screen (AID 869;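 active = inhibition over a set limit, the all-compound mean plus 3 SD, in both replicate runs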;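 also: 0% = DMSO wells with no growth and 100% = 10 µM 1-NA-PP1 with full growth; RAM network block rescues cells from 5-FOA so hits raise OD615 growth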); conditions: S. cerevisiae dse1pr::URA3 5-FOA growth, OD615, 2 d; at 10 µM; stronger effect = higher value; strain carries analog-sensitive mutant Cbk1 kinase
[15] = RAM signaling pathway blockade in yeast – S. cerevisiae, Pdr1DBD-CYC8 efflux-inhibited sensitized strain, primary screen (AID 1298;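 active = RAM network inhibition above 8.4% in each of two replicates, 3 SD over the compound average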;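 also: 0% = DMSO untreated cells without growth and 100% = 10 µM 1-NA-PP1 full growth; higher means more yeast growth rescued from 5-FOA killing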); conditions: S. cerevisiae cbk1-as DSE1-URA3 strain, 5-FOA growth OD615, 2 d; at 50 µM; stronger effect = higher value
[16] = H69AR cells + 2 uM doxorubicin, measured here: viability with 2 uM doxorubicin, stronger effect = lower value
[17] = H69AR cells, compound alone cytotoxicity

O=c1oc2ccccc2cc1NCc1ccccc1O
87.4%: viability [6, 16]
90.5%: viability [1]
73.9%: viability [6, 17]
inactive: Her2 level [2] 82% | viability [3] 90.5% | viability [4] 79.2% | viability [5] 73.9% | differential viability (reversal) ([6]; H69AR cells + 2 uM doxorubicin) -13.5% | inhibition [7] -2.56% | inhibition [8] -0.5% | growth inhibition [9] -12.5% | growth inhibition [10] -15.2% | viability increase [11] -6.51% | viability [12] 91.2% | viability [13] 91.1% | inhibition [14] 1.91% | RAM network inhibition [15] 1.22%

COc1cccc(-c2cc(C(F)(F)F)nc(NCc3ccco3)n2)c1
87.7%: viability [6, 16]
95.8%: viability [6, 17]
inactive: Her2 level [2] 94.5% | viability [3] 108% | viability [4] 61.6% | viability [5] 95.8% | differential viability (reversal) ([6]; H69AR cells + 2 uM doxorubicin) 8.14% | inhibition [7] -5.27% | inhibition [8] -1.48% | growth inhibition [9] 0.4% | growth inhibition [10] 18% | viability increase [11] -3.81% | viability [12] 70.9% | viability [13] 67.6% | inhibition [14] 2.38% | RAM network inhibition [15] 8.17%
108%: viability [1]

CC(C)c1nnc(NC(=O)C2CCCCC2)s1
99.5%: viability [6, 17]
inactive: Her2 level [2] 97% | viability [3] 98.5% | viability [4] 96.5% | viability [5] 99.5% | differential viability (reversal) ([6]; H69AR cells + 2 uM doxorubicin) 5.75% | inhibition [7] -4.13% | inhibition [8] 0.83% | growth inhibition [9] -3.55% | growth inhibition [10] 0.755% | viability increase [11] -0.65% | viability [12] 99.7% | viability [13] 97.1% | inhibition [14] -0.59% | RAM network inhibition [15] -2.03%
93.8%: viability [6, 16]
98.5%: viability [1]

COc1cc2c(cc1OC)CN(C(=O)CSc1nnc3scc(-c4ccccc4)n13)CC2
inactive: Her2 level [2] 97% | viability [3] 96% | viability [4] 86.7% | viability [5] 85.3% | differential viability (reversal) ([6]; H69AR cells + 2 uM doxorubicin) 8.16% | inhibition [7] -0.53% | inhibition [8] -3.77% | growth inhibition [9] 16.4% | viability increase [11] -3.13% | viability [12] 99.4% | viability [13] 94.6% | inhibition [14] 1.08% | RAM network inhibition [15] 3.4%
85.3%: viability [6, 17]
96%: viability [1]
active: growth inhibition [10] 69%
77.2%: viability [6, 16]

COc1ccc(C(=O)NCC(=O)NC2=NCCS2)cc1
inactive: Her2 level [2] 104% | viability [3] 100% | viability [4] 120% | viability [5] 102% | differential viability (reversal) ([6]; H69AR cells + 2 uM doxorubicin) 10.7% | inhibition [7] -4.67% | inhibition [8] 0.33% | growth inhibition [9] -1.83% | growth inhibition [10] -4.44% | viability increase [11] -1.93% | viability [12] 102% | viability [13] 98.1% | inhibition [14] 1.56% | RAM network inhibition [15] 2.03%
102%: viability [6, 17]
100%: viability [1]
91%: viability [6, 16]

CCc1nn(CC(=O)NCCCN2CCc3ccccc3C2)c(=O)c2cc3sccc3n12
inactive: Her2 level [2] 86.5% | viability [3] 86% | viability [4] 89.1% | viability [5] 77.5% | differential viability (reversal) ([6]; H69AR cells + 2 uM doxorubicin) -3.23% | inhibition [7] -3.46% | inhibition [8] 1% | growth inhibition [9] -2.08% | growth inhibition [10] -10.3% | viability increase [11] -4.54% | viability [12] 78.9% | viability [13] 79.9% | inhibition [14] 0.58% | RAM network inhibition [15] 1.52%
80.8%: viability [6, 16]
77.5%: viability [6, 17]
86%: viability [1]

COc1cccc(C2C(C(N)=O)=C(C)Nc3nc(-c4ccccc4Cl)nn32)c1 (stereo not given)
79.5%: viability [1]
76.4%: viability [6, 16]
inactive: Her2 level [2] 92.5% | viability [3] 79.5% | viability [4] 69.3% | viability [5] 92.1% | differential viability (reversal) ([6]; H69AR cells + 2 uM doxorubicin) 15.7% | inhibition [7] -5.33% | inhibition [8] -2.83% | growth inhibition [9] -0.045% | growth inhibition [10] -2.87% | viability increase [11] -2.66% | viability [12] 67.2% | viability [13] 72.2% | inhibition [14] -0.135% | RAM network inhibition [15] 2.34%
92.1%: viability [6, 17]

Cc1nc2ccc(S(=O)(=O)NC(C(=O)N3CCCC3)C(C)C)cc2s1 (stereo not given)
79.5%: viability [6, 16]
inactive: Her2 level [2] 106% | viability [3] 88.5% | viability [4] 111% | viability [5] 97.3% | differential viability (reversal) ([6]; H69AR cells + 2 uM doxorubicin) 17.8% | inhibition [7] -1.92% | inhibition [8] -0.5% | growth inhibition [9] 3.5% | growth inhibition [10] 11.5% | viability increase [11] -2.03% | viability [12] 92.2% | viability [13] 91.2% | inhibition [14] 2.62% | RAM network inhibition [15] 0.27%
97.3%: viability [6, 17]
88.5%: viability [1]

CC(C)(C)SCCNC(=O)COc1ccc(Cl)cc1
94.5%: viability [1]
89.4%: viability [6, 16]
inactive: Her2 level [2] 90% | viability [3] 94.5% | viability [4] 113% | viability [5] 109% | differential viability (reversal) ([6]; H69AR cells + 2 uM doxorubicin) 19.5% | inhibition [7] -6.89% | inhibition [8] 4.1% | growth inhibition [9] -8.49% | growth inhibition [10] -12% | viability increase [11] 0.22% | viability [12] 96.2% | viability [13] 96.9% | inhibition [14] -0.23% | RAM network inhibition [15] 4.53%
109%: viability [6, 17]

CCOC(=O)C1CCN(Cc2ccc(F)c(Br)c2)CC1
inactive: Her2 level [2] 118% | viability [3] 122% | viability [4] 106% | viability [5] 85.5% | differential viability (reversal) ([6]; H69AR cells + 2 uM doxorubicin) -7.29% | inhibition [7] -1.17% | inhibition [8] 9.5% | growth inhibition [9] -3.72% | growth inhibition [10] -1.05% | viability increase [11] -2.69% | viability [12] 90.4% | viability [13] 91.9% | inhibition [14] 2.35% | RAM network inhibition [15] -0.36%
85.5%: viability [6, 17]
92.8%: viability [6, 16]
122%: viability [1]
